The values that follow come from PubChem BioAssay (Tox21).

“And” between values parts separate entries of the source, which are not always exact repeats. Equal entries are not always repeated. Some compounds were tested as several samples or in several runs, with calls that do not always agree. The source made the active and inactive calls. Unless noted, the call rests on the fitted dose curve; in most records, active means well fitted curve in the direction sought with a large enough effect in the repeat runs; inconclusive means weak or mixed curves; inactive means no such curve, though single readings can be large; an effect the other way counts as inactive or inconclusive.

Assay [1] can be described thus: qHTS assay to identify small molecule antagonists of the thyroid receptor (TR) signaling pathway - cell viability counter screen (AID 743064). Further: nearly all actives have a fitted effect of over 50% in size. Put shortly: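 Fluorescence from CellTiter-Fluor, added after 23.5 h exposure at 37 °C, reported viability of GH3.TRE-Luc cells co-treated with compound and 1 nM T3. Measured in the same wells as the luciferase TR readout.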
(qHTS replaces the single test concentration by a dilution series.)

Assay [2] in a line: qHTS assay to identify small molecule antagonists of the thyroid receptor (TR) signaling pathway (AID 743065). Further: nearly all actives have a fitted effect of over 55% in size. Put shortly: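 GH3.TRE-Luc rat pituitary cells carrying two TR response elements driving luciferase were plated for 4 h, given compound plus 1 nM T3 (final), and incubated 23.5 h at 37 C. ONE-Glo luminescence measured reporter inhibition; CellTiter-Fluor fluorescence tracked cytotoxicity.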

Assay [3] deals with thyroid hormone receptor (rat, GH3 cells). The experiment in a line: qHTS assay to identify small molecule agonists of the thyroid receptor (TR) signaling pathway (AID 743066; calls by dose curve).
The target of assay [4] is Estrogen receptor (Homo sapiens) (UniProt P03372). Description: qHTS assay to identify small molecule antagonists of the estrogen receptor alpha (ER-alpha) signaling pathway (AID 743069; active means well fitted curve in the direction sought with a large enough effect in the signal ratio in the repeat runs, not every such curve was filed as active; inconclusive means weak or mixed curves, or effect the other way; inactive means no such curve, though single readings can be large or run the other way; the % refers to the signal ratio). Put shortly: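 A 17beta-estradiol challenge was applied right after compound transfer to ER-alpha-UAS-bla HEK293 cells previously kept in charcoal-stripped serum. Plates stood 18 hr at 37C and 5% CO2; fluorescence was read following 2 hr FRET substrate loading at room temperature.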

Assay [5] in a line: qHTS assay to identify small molecule antagonists of the estrogen receptor alpha (ER-alpha) signaling pathway - cell viability counter screen (AID 743074; calls by dose curve;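 further: HEK293 cells carrying ER-alpha-UAS-bla reporter stimulated with 17beta-estradiol; nearly all actives have a fitted effect of over 45% in size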).
The target in assay [6] is Estrogen receptor (Homo sapiens) (UniProt P03372). Description: qHTS assay to identify small molecule agonists of the estrogen receptor alpha (ER-alpha) signaling pathway (AID 743075; calls by dose curve;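 further: HEK293 GripTite cells with ER-alpha and UAS-driven beta-lactamase reporter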).
The target is the same in assay [7]. The experiment in a line: qHTS assay to identify small molecule agonists of the estrogen receptor alpha (ER-alpha) signaling pathway using the BG1 cell line (AID 743079). Further: nearly all actives have a fitted effect of over 20% in size. The conditions noted are these: BG1Luc4E2 cells, ERE-luciferase agonist, 22 h; activation: at 70.3 µM (top of the series).
Assay [8] can be described thus: qHTS assay to identify small molecule antagonists of the estrogen receptor alpha (ER-alpha) signaling pathway using the BG1 cell line - cell viability counter screen (AID 743081).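 Further: compound given together with 17beta-estradiol as the ER stimulus; nearly all actives have a fitted effect of over 45% in size.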
For assay [9], the target named is Aromatase (Homo sapiens) (UniProt P11511). The experiment in a line: qHTS assay to identify aromatase inhibitors (AID 743083). Further: nearly all actives have a fitted effect of over 55% in size.
Assay [10] is described as follows: qHTS assay to identify small molecule antagonists of the estrogen receptor alpha (ER-alpha) signaling pathway using the BG1 cell line (AID 743080; calls by dose curve;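 further: BG1 cells stimulated with 17beta-estradiol alongside compound; nearly all actives have a fitted effect of over 25% in size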). The method in brief:
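Luminescence from a 4×ERE-luciferase reporter in BG1-Luc-4E2 cells served as read-out. Cells, pre-cultured 5 days in stripped-serum phenol-red-free medium, were exposed to compound with 17beta-estradiol co-stimulation for 21.5 h at 37 C.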
Potency means the concentration at half of the fitted maximal effect.

Chain of Aromatase (Homo sapiens) (P11511 whole entry, looked up): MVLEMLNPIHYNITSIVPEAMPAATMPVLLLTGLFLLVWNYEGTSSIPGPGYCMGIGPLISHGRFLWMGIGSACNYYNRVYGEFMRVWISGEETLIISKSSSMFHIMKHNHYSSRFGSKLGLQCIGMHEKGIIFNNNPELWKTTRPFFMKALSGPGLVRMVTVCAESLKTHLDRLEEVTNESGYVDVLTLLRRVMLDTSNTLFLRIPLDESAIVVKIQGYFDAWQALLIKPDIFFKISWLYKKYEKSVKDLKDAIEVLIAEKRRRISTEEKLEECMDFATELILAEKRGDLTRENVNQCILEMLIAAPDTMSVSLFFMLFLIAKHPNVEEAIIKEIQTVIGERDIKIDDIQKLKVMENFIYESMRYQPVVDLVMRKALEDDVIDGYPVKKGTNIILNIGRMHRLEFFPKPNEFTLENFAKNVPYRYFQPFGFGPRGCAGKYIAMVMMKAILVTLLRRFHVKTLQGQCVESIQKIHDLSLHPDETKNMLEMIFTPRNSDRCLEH
Chain of Estrogen receptor (Homo sapiens) (P03372 whole entry, looked up): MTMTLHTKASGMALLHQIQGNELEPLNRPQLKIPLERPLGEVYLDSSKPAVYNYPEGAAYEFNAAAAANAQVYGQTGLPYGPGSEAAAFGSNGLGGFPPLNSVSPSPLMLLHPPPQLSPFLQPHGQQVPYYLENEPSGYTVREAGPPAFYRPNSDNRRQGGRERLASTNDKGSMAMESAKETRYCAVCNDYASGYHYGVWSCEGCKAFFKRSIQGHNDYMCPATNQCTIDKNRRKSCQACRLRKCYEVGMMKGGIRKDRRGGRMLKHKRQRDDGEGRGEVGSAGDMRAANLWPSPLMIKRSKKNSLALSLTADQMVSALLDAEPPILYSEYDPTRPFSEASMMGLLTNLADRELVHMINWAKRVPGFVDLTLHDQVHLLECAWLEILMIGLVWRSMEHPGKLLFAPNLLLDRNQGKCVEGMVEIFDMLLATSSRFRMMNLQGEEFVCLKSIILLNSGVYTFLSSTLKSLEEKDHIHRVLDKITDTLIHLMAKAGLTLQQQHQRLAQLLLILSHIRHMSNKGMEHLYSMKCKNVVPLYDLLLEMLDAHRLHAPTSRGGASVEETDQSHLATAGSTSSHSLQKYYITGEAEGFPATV

With `O=[N+]([O-])c1ccc(CCl)cc1`, the Potency entry in [1], in [2], in [3], in [4], in assay [5] and in assay [6] was “inactive” throughout. Further, the Potency entry in [7], in assay [8] and in assay [9] was “inactive” throughout.

With `C=C(C)C(=O)[O][Sn]([CH2]CCC)([CH2]CCC)[CH2]CCC`, the Potency was 0.433 µM (active) in [1]; 0.306 µM (active) in assay [2]; 0.0306 µM (active) in assay [3]; 1.74 µM (active) in assay [5]; 0.344 µM (active) in assay [10]; 1.37 µM (active) in [8]. The Potency in assay [9] is 3.86 µM (active).

Turning to `COP(=S)(OC)Oc1ccc([N+](=O)[O-])c(C)c1`, the Potency result in assay [1], in assay [2], in assay [3], in assay [5], in assay [6] and in assay [7] was “inactive” throughout. Besides, the Potency result in assay [10] and in assay [8] was “inactive” in each case.

As for `COc1cnc(OC)n2nc(NS(=O)(=O)c3c(OCC(F)F)cccc3C(F)(F)F)nc12`, the Potency entry in assay [1], in [2], in [3], in assay [4], in assay [5] and in assay [6] was “inactive” throughout. The Potency result in assay [7], in [10], in [8] and in [9] was “inactive” each time.

As to `N#CCCl`, the Potency entry in assay [1], in assay [2], in [3], in assay [4], in assay [5] and in [10] was “inactive” in each case. Further, the Potency result in assay [8] and in [9] was “inactive” throughout. Besides, in assay [7], the Potency is 28.4 µM (active).

Turning to `N#CSCc1ccccc1`, the Potency result in assay [1], in assay [2], in assay [3], in [4], in assay [5] and in [7] was “inactive” throughout. The Potency result in assay [10], in assay [8] and in [9] was “inactive” throughout.

Turning to `CC(C)c1c(CN(C)C(C)Cc2ccccc2)n(C)n(-c2ccccc2)c1=O` (stereo unspecified), the Potency entry in [1], in [3], in assay [4], in [5], in assay [6] and in assay [7] was “inactive” throughout. Besides, the Potency entry in [10], in [8] and in assay [9] was “inactive” in each case. Moreover, the Potency in [2] is 11.4 µM (active).

Turning to `COc1nc(C)nc(NC(=O)NS(=O)(=O)c2ccccc2Cl)n1`, the Potency entry in assay [1], in assay [2], in assay [3], in assay [4], in assay [5] and in assay [10] was “inactive” in each case. Also, the Potency entry in assay [8] and in assay [9] was “inactive” each time.

As for `C[C@]12C/C(=C/O)C(=O)C[C@@H]1CC[C@@H]1[C@@H]2CC[C@@]2(C)[C@H]1CC[C@]2(C)O`, the Potency result in assay [1] is “inactive and 61.7 µM (active)”; in assay [2], 29.8 µM (active) and 55 µM (active); in [6], 674 nM [inconclusive] (active) and 783 nM [inconclusive] (active); in [7], 211 nM (active) and 97.8 nM (active). The Potency entry in [3], in assay [4], in assay [5], in [10], in [8] and in [9] was “inactive” each time.

Turning to `Cc1cccc(Cc2cnc[nH]2)c1C`, the Potency entry in [1], in assay [2], in assay [3], in assay [4], in assay [6] and in [7] was “inactive” each time. The Potency result in assay [10] and in assay [8] was “inactive” each time.

`CCCCN(CCCC)C(=S)S`: the Potency result in assay [1], in assay [2], in assay [3], in assay [4], in assay [5] and in assay [6] was “inactive” in each case. Moreover, the Potency entry in assay [7], in [10], in assay [8] and in [9] was “inactive” throughout.

Take `CCC[CH2][Sn]([CH2]CCC)([O]C(C)=O)[O]C(C)=O`: the Potency in assay [1] was 19.5 µM (active); in assay [2] it was 3.89 µM (active); in assay [4], 31.2 µM [inconclusive] (active); in assay [9], 15.5 µM (active). The Potency entry in assay [3], in [5] and in assay [6] was “inactive” in each case.

Turning to `ClCBr`, the Potency result in [1], in assay [2], in assay [3], in [4], in assay [5] and in assay [6] was “inactive” in each case. Also, the Potency entry in assay [10], in [8] and in [9] was “inactive” each time.

For the compound `CC(Cl)CCl` (stereo unspecified), the Potency result in assay [1], in [2], in [3], in assay [4], in [5] and in [6] was “inactive” in each case. Also, the Potency entry in assay [7], in [10], in assay [8] and in assay [9] was “inactive” each time.

As for `C=CCBr`, the Potency result in assay [1], in assay [2], in [3], in [4], in assay [5] and in assay [6] was “inactive” in each case. The Potency entry in assay [7], in [10], in [8] and in [9] was “inactive” in each case.

For `CC(Cc1ccc(O)cc1)NCC(O)c1cc(O)cc(O)c1` (stereo unspecified), the Potency result in assay [1], in [2], in assay [3], in assay [4], in [6] and in [10] was “inactive” in each case. Moreover, the Potency entry in assay [8] and in [9] was “inactive” each time.

For `CCNS(=O)(=O)C(F)(F)C(F)(F)C(F)(F)C(F)(F)C(F)(F)C(F)(F)C(F)(F)C(F)(F)F`, the Potency result in assay [1], in assay [2], in assay [3], in assay [5], in [8] and in [9] was “inactive” throughout.

For the compound `Fc1ccc(C(OCCN2CCN(CCCc3ccccc3)CC2)c2ccc(F)cc2)cc1`, the Potency in [1] was 9.44 µM (active); in assay [2], 7.5 µM (active); in [5] it was 15.1 µM (active); in assay [8], 21.1 µM (active); in [9], 18.8 µM (active). The Potency result in [6] is “inactive”.

In the case of `Cc1nn(-c2cc(NS(C)(=O)=O)c(Cl)cc2Cl)c(=O)n1C(F)F`, the Potency result in [1], in assay [2], in [3], in [5], in assay [8] and in assay [9] was “inactive” throughout.

On to `COC(=O)N(OC)c1ccccc1COc1ccn(-c2ccc(Cl)cc2)n1`, for which the Potency was 61.1 µM (active) in [1]; 0.137 µM (active) in [2]; 275 nM [inconclusive] (active) in assay [6]; 0.77 µM (active) in assay [10]; 61.1 µM (active) in [9].

`Oc1cc(Cl)c(Cl)c(Cl)c1Cl`: the Potency is 29.9 µM (active) in assay [1] and 15 µM (active) in [2]. In addition, the Potency result in assay [3], in assay [6] and in [8] was “inactive” each time.

As for `O=C(NC(=O)c1c(F)cccc1F)Nc1ccc(Oc2ccc(C(F)(F)F)cc2Cl)cc1F`, the values for the Potency in [1] and in assay [2] were 43.3 µM (active) and 38.6 µM (active), respectively. The Potency result in assay [3], in assay [5] and in assay [8] was “inactive” throughout.

Consider `[C-]1=CC=CC1.[Cl][Zr+2][Cl].c1cc[cH-]c1`, for which the Potency result in [1], in [2], in [3], in [5] and in assay [8] was “inactive” throughout.

In the case of `[F][Sn]([c]1ccccc1)([c]1ccccc1)[c]1ccccc1`, the Potency was 0.77 µM (active) in [1]; 0.386 µM (active) in assay [2]; 1.1 µM (active) in assay [5]; 2190 nM [inconclusive] (active) in assay [6]; 1.93 µM (active) in [10]; 7.7 µM (active) in [8].
